# Reference: PubChem BioAssay (EPA / NIEHS)
# The source made the active and inactive calls. The calls were made as follows: active = hit-call score of the fitted dose curve at least 0.9, where 1 is the maximum; inactive = score below 0.9.
# How the values were obtained:
# [1] = read-out: Thrombomodulin, THBD (gene 7056); experiment: BSK_CASM3C_Thrombomodulin: BioMAP Diversity Plus: CASM3C Assay for Thrombomodulin Biomarker Activity (AID 2283051); conditions: primary human coronary artery smooth muscle cells; actives raise or lower the signal;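 also: thrombomodulin protein level measured by ELISA 24 h after dosing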
# [2] = read-out: Tissue Factor, F3 (gene 2152); experiment: BSK_CASM3C_TissueFactor: BioMAP Diversity Plus: CASM3C Assay for Tissue Factor Biomarker Activity (AID 2283052); conditions: primary human coronary artery smooth muscle cells; actives raise or lower the signal;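 also: cell surface tissue factor protein level read by ELISA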
# [3] = read-out: Interferon-gamma inducible Protein 10 (IP10), CXCL10 (gene 3627); experiment: BSK_hDFCGF_IP10: BioMAP Diversity Plus: hDFCGF Assay for Interferon-gamma inducible Protein 10 (IP10) Biomarker Activity (AID 2283053); conditions: primary human foreskin fibroblasts; actives raise or lower the signal
# Method in brief: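 IP-10 levels, quantified by ELISA, are taken from human foreskin fibroblast cultures 24 h after chemical treatment, with DMSO serving as negative control and baseline for bidirectional analysis.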
# [4] = read-out: Urokinase-type plasminogen activator receptor (uPAR), PLAUR (gene 5329); experiment: BSK_CASM3C_uPAR: BioMAP Diversity Plus: CASM3C Assay for Urokinase-type plasminogen activator receptor (uPAR) Biomarker Activity (AID 2283054); conditions: primary human coronary artery smooth muscle cells; actives raise or lower the signal;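 also: cell-surface uPAR protein level quantified by ELISA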
# [5] = read-out: Vascular cell adhesion molecule 1 (VCAM1), VCAM1 (gene 7412); experiment: BSK_CASM3C_VCAM1: BioMAP Diversity Plus: CASM3C Assay for Vascular cell adhesion molecule 1 (VCAM1) Biomarker Activity (AID 2283055); conditions: primary human coronary artery smooth muscle cells; actives raise or lower the signal;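 also: VCAM-1 protein level quantified by ELISA on the cells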
# [6] = read-out: Collagen III, COL3A1 (gene 1281); experiment: BSK_hDFCGF_CollagenIII: BioMAP Diversity Plus: hDFCGF Assay for Collagen III Biomarker Activity (AID 2283056); conditions: primary human foreskin fibroblasts; actives raise or lower the signal
# Method in brief: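 Human foreskin fibroblast primary cultures sampled 24 h after dosing; Collagen III quantified by ELISA. Signal fitted bidirectionally against DMSO baseline.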
# [7] = read-out: Epidermal growth factor receptor (EGFR), EGFR (gene 1956); experiment: BSK_hDFCGF_EGFR: BioMAP Diversity Plus: hDFCGF Assay for Epidermal growth factor receptor (EGFR) Biomarker Activity (AID 2283057); conditions: primary human foreskin fibroblasts; actives raise or lower the signal
# Method in brief: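 Measured by ELISA: EGFR levels on primary human foreskin fibroblasts 24 h after chemical treatment, analysed relative to DMSO with bidirectional fitting.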
# [8] = read-out: Interleukin-8 (IL8), CXCL8 (gene 3576); experiment: BSK_hDFCGF_IL8: BioMAP Diversity Plus: hDFCGF Assay for Interleukin-8 (IL8) Biomarker Activity (AID 2283058); conditions: primary human foreskin fibroblasts; actives raise or lower the signal
# Method in brief: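 Primary human foreskin fibroblasts (hDFCGF system) dosed with chemical; IL-8 measured by ELISA 24 hours later. Bidirectional curve fitting relative to DMSO baseline; cytotoxicity tracked in parallel cultures by SRB total protein staining.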
# [9] = BSK_hDFCGF_Proliferation: Cell Proliferation Assessment in the BioMAP Diversity Plus: hDFCGF Assay (AID 2283059); conditions: primary human foreskin fibroblasts;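 also: curves fitted for both rise and fall of signal versus DMSO baseline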
# Method in brief: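 Sub-confluent human foreskin fibroblast cultures receive test chemical […]. Relative cell number is quantified by sulforhodamine B staining (0.1%, after 10% TCA fixation) at 560 nm, with bidirectional fitting referenced to DMSO.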
# [10] = read-out: Macrophage colony-stimulating factor (MCSF), CSF1 (gene 1435); experiment: BSK_hDFCGF_MCSF: BioMAP Diversity Plus: hDFCGF Assay for Macrophage colony-stimulating factor (MCSF) Biomarker Activity (AID 2283060); conditions: primary human foreskin fibroblasts; actives raise or lower the signal
# Method in brief: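 Human foreskin fibroblast primary cultures; M-CSF measured by ELISA 24 hours after chemical dosing. Bidirectional fitting relative to DMSO, with overt cytotoxicity tracked by parallel SRB total-protein staining (0.1% SRB, 10% TCA fixation, 560 nm).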
# [11] = BSK_hDFCGF_SRB: Viability Assessment in the BioMAP Diversity Plus: hDFCGF Assay (AID 2283061); conditions: primary human foreskin fibroblasts;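 also: cells exposed to compound for 24 h before the read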
# Method in brief: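 Human foreskin fibroblasts in 96-well plates were treated 24 h. Total protein was measured by 0.1% SRB staining after 10% TCA fixation, read at 560 nm. Data were fitted bidirectionally against DMSO.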
# [12] = read-out: TIMP metallopeptidase inhibitor 1 (TIMP1), TIMP1 (gene 7076); experiment: BSK_hDFCGF_TIMP1: BioMAP Diversity Plus: hDFCGF Assay for TIMP metallopeptidase inhibitor 1 (TIMP1) Biomarker Activity (AID 2283062); conditions: primary human foreskin fibroblasts; actives raise or lower the signal
# Method in brief: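 Human foreskin fibroblast primary cultures dosed for 24 h; secreted/surface TIMP-1 quantified by ELISA. Bidirectional curve fitting against DMSO baseline; cytotoxicity tracked in parallel cultures by SRB total-protein staining.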
# [13] = read-out: Matrix Metallopeptidase 1 (MMP1), MMP1 (gene 4312); experiment: BSK_hDFCGF_MMP1: BioMAP Diversity Plus: hDFCGF Assay for Matrix Metallopeptidase 1 (MMP1) Biomarker Activity (AID 2283064); conditions: primary human foreskin fibroblasts; actives raise or lower the signal
# Method in brief: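 Primary human foreskin fibroblasts in the hDFCGF system were dosed with test chemical, and MMP1 was measured by ELISA 24 h later. Values come from bidirectional curve fitting against the DMSO baseline.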
# [14] = read-out: Vascular cell adhesion molecule 1 (VCAM1), VCAM1 (gene 7412); experiment: BSK_hDFCGF_VCAM1: BioMAP Diversity Plus: hDFCGF Assay for Vascular cell adhesion molecule 1 (VCAM1) Biomarker Activity (AID 2283065); conditions: primary human foreskin fibroblasts; actives raise or lower the signal;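 as to AC50: VCAM-1 protein level quantified by ELISA after 24 h chemical exposure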
# Method in brief: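 Human foreskin fibroblast primary cells dosed with chemical, VCAM-1 measured by ELISA at 24 h. Bidirectional curve fitting relative to DMSO as negative control/baseline.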
# [15] = read-out: Plasminogen activator inhibitor-1 (PAI1), SERPINE1 (gene 5054); experiment: BSK_hDFCGF_PAI1: BioMAP Diversity Plus: hDFCGF Assay for Plasminogen activator inhibitor-1 (PAI1) Biomarker Activity (AID 2283066); conditions: primary human foreskin fibroblasts; actives raise or lower the signal
# Method in brief: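 PAI-1 levels, determined by ELISA, served as the endpoint in human foreskin fibroblast cultures exposed to compound for 24 h, with DMSO as baseline.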
# [16] = read-out: Intercellular Adhesion Molecule 1 (ICAM1), ICAM1 (gene 3383); experiment: BSK_KF3CT_ICAM1: BioMAP Diversity Plus: KF3CT Assay for Intercellular Adhesion Molecule 1 (ICAM1) Biomarker Activity (AID 2283067); conditions: primary human keratinocytes with fibroblasts; actives raise or lower the signal
# Method in brief: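 Human keratinocyte–foreskin fibroblast co-culture was treated for 24 h. Cell-surface ICAM-1 was quantified by ELISA, fitted bidirectionally relative to DMSO. Cytotoxicity was checked in parallel cultures by SRB total-protein staining.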
# [17] = read-out: Interferon-gamma inducible Protein 10 (IP10), CXCL10 (gene 3627); experiment: BSK_KF3CT_IP10: BioMAP Diversity Plus: KF3CT Assay for Interferon-gamma inducible Protein 10 (IP10) Biomarker Activity (AID 2283068); conditions: primary human keratinocytes with fibroblasts; actives raise or lower the signal
# Method in brief: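 ELISA read-out of IP-10 after 24 h chemical dosing of human skin primary co-culture (keratinocytes, foreskin fibroblasts). Gain or loss of signal relative to DMSO, bidirectional curve fit.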
# [18] = BSK_KF3CT_SRB: Viability Assessment in the BioMAP Diversity Plus: KF3CT Assay (AID 2283069); conditions: primary human keratinocytes with fibroblasts;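 also: total protein by sulforhodamine B staining as a cytotoxicity measure; read 24 h after compound addition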
# Method in brief: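 Human primary keratinocyte plus foreskin fibroblast co-culture exposed to chemicals for 24 h. Total protein measured by 0.1% sulforhodamine B staining after 10% TCA fixation, read at 560 nm; bidirectional fitting versus DMSO baseline.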
# [19] = read-out: Interleukin-1 alpha (IL1a), IL1A (gene 3552); experiment: BSK_KF3CT_IL1a: BioMAP Diversity Plus: KF3CT Assay for Interleukin-1 alpha (IL1a) Biomarker Activity (AID 2283070); conditions: primary human keratinocytes with fibroblasts; actives raise or lower the signal
# Method in brief: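 Human keratinocyte plus foreskin fibroblast primary co-culture, sampled 24 h after chemical dosing. IL-1a measured by ELISA; responses fitted bidirectionally against DMSO baseline (negative control), so gain or loss of signal both count.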
# [20] = read-out: Monokine induced gamma interferon (MIG), CXCL9 (gene 4283); experiment: BSK_hDFCGF_MIG: BioMAP Diversity Plus: hDFCGF Assay for Monokine induced gamma interferon (MIG) Biomarker Activity (AID 2283063); conditions: primary human foreskin fibroblasts; actives raise or lower the signal
# Method in brief: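 MIG/CXCL9 measured by ELISA 24 h after dosing primary human skin fibroblasts. Activity fitted in both directions against DMSO controls. Cytotoxicity was checked in parallel cultures by SRB staining read at 560 nm.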
smiles,measurement,setting,value
O=[N+]([O-])c1c(Cl)c(Cl)c(Cl)c(Cl)c1Cl,AC50,[1],24.8 µM (active)
same,outcome,[2],inactive
same,AC50,[3],38 µM (active)
same,outcome,[4],inactive
same,outcome,[5],inactive
same,AC50,[6],14.9 µM (active)
same,outcome,[7],inactive
same,outcome,[8],inactive
same,AC50,[9],19.7 µM (active)
same,AC50,[10],18 µM (active)
same,AC50,[11],31 µM (active)
same,outcome,[12],inactive
same,AC50,[13],0.255 µM (active)
same,AC50,[14],20 µM (active)
same,AC50,[15],28.8 µM (active)
same,outcome,[16],inactive
same,AC50,[17],17.6 µM (active)
same,AC50,[18],25.3 µM (active)
same,AC50,[19],24.4 µM (active)
C[C@H]1[C@H](c2ccc(Cl)cc2)SC(=O)N1C(=O)NC1CCCCC1,AC50,[1],14.9 µM (active)
same,outcome,[2],inactive
same,AC50,[3],20 µM (active)
same,outcome,[4],inactive
same,outcome,[5],inactive
same,AC50,[6],5.46 µM (active)
same,outcome,[7],inactive
same,outcome,[8],inactive
same,AC50,[9],9.3 µM (active)
same,AC50,[10],9.15 µM (active)
same,AC50,[11],8.97 µM (active)
same,outcome,[12],inactive
same,outcome,[20],inactive
same,AC50,[13],5.43 µM (active)
same,outcome,[14],inactive
same,outcome,[15],inactive
same,outcome,[16],inactive
same,outcome,[17],inactive
same,outcome,[18],inactive
same,outcome,[19],inactive
COC(=O)c1ccccc1S(=O)(=O)NC(=O)N(C)c1nc(C)nc(OC)n1,outcome,[1],inactive
same,outcome,[2],inactive
same,AC50,[3],28.7 µM (active)
same,outcome,[4],inactive
same,outcome,[5],inactive
same,outcome,[6],inactive
same,outcome,[7],inactive
same,outcome,[8],inactive
same,outcome,[9],inactive
same,outcome,[10],inactive
same,outcome,[11],inactive
same,outcome,[12],inactive
same,outcome,[13],inactive
same,outcome,[14],inactive
same,outcome,[15],inactive
same,outcome,[16],inactive
same,outcome,[17],inactive
same,outcome,[18],inactive
same,outcome,[19],inactive
O=C(NC(=O)c1c(F)cccc1F)Nc1ccc(OC(F)(F)C(F)OC(F)(F)F)c(Cl)c1 (configuration not stated),outcome,[1],inactive
same,outcome,[2],inactive
same,outcome,[3],inactive
same,outcome,[4],inactive
same,outcome,[5],inactive
same,outcome,[6],inactive
same,outcome,[7],inactive
same,outcome,[8],inactive
same,outcome,[9],inactive
same,outcome,[10],inactive
same,outcome,[12],inactive
same,outcome,[20],inactive
same,outcome,[13],inactive
same,outcome,[14],inactive
same,outcome,[15],inactive
same,outcome,[16],inactive
same,outcome,[17],inactive
same,outcome,[18],inactive
same,outcome,[19],inactive
COc1cc(OC)nc(NC(=O)NS(=O)(=O)c2cc(NC=O)ccc2C(=O)N(C)C)n1,outcome,[1],inactive
same,outcome,[2],inactive
same,outcome,[3],inactive
same,outcome,[4],inactive
same,outcome,[5],inactive
same,outcome,[6],inactive
same,outcome,[7],inactive
same,outcome,[8],inactive
same,outcome,[9],inactive
same,outcome,[10],inactive
same,outcome,[11],inactive
same,outcome,[12],inactive
same,outcome,[20],inactive
same,outcome,[13],inactive
same,outcome,[14],inactive
same,outcome,[15],inactive
same,outcome,[16],inactive
same,outcome,[17],inactive
same,outcome,[18],inactive
same,outcome,[19],inactive
